# The source holds several records for some structures; these can differ, active in one and inactive in another. The source made the active and inactive calls. How the source made its calls: active means hit-call score of the fitted dose curve at least 0.9, where 1 is the maximum; inactive means score below 0.9.
# Assays:
# [1] = BSK_hDFCGF_SRB: Viability Assessment in the BioMAP Diversity Plus: hDFCGF Assay (AID 2283061); conditions: primary human foreskin fibroblasts;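 further: cells exposed to compound for 24 h before the read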
# Procedure, shortened: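 Cells were dosed with test chemical, cultured 24 h, fixed with 10% TCA, then stained with 0.1% SRB and read at 560 nm. The fibroblasts were human foreskin primary cells, and DMSO served as baseline.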
# [2] = read-out: TIMP metallopeptidase inhibitor 1 (TIMP1), TIMP1 (gene 7076); assay: BSK_hDFCGF_TIMP1: BioMAP Diversity Plus: hDFCGF Assay for TIMP metallopeptidase inhibitor 1 (TIMP1) Biomarker Activity (AID 2283062); conditions: primary human foreskin fibroblasts; actives raise or lower the signal
# Procedure, shortened: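 Fibroblasts from human foreskin are treated with test chemical and harvested at 24 h. TIMP-1 is quantified by ELISA, and gain or loss of signal is scored against DMSO.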
# [3] = read-out: Monokine induced gamma interferon (MIG), CXCL9 (gene 4283); assay: BSK_hDFCGF_MIG: BioMAP Diversity Plus: hDFCGF Assay for Monokine induced gamma interferon (MIG) Biomarker Activity (AID 2283063); conditions: primary human foreskin fibroblasts; actives raise or lower the signal
# Procedure, shortened: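 MIG signal, determined by ELISA, reflects 24 h chemical exposure of human skin primary fibroblasts. DMSO serves as negative control and baseline.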
# [4] = read-out: Matrix Metallopeptidase 1 (MMP1), MMP1 (gene 4312); assay: BSK_hDFCGF_MMP1: BioMAP Diversity Plus: hDFCGF Assay for Matrix Metallopeptidase 1 (MMP1) Biomarker Activity (AID 2283064); conditions: primary human foreskin fibroblasts; actives raise or lower the signal
# Procedure, shortened: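 Primary human foreskin fibroblasts in the hDFCGF system were dosed with test chemical, and MMP1 was measured by ELISA 24 h later. Values come from bidirectional curve fitting against the DMSO baseline.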
# [5] = read-out: Vascular cell adhesion molecule 1 (VCAM1), VCAM1 (gene 7412); assay: BSK_hDFCGF_VCAM1: BioMAP Diversity Plus: hDFCGF Assay for Vascular cell adhesion molecule 1 (VCAM1) Biomarker Activity (AID 2283065); conditions: primary human foreskin fibroblasts; actives raise or lower the signal;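 on AC50: VCAM-1 protein level quantified by ELISA after 24 h chemical exposure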
# Procedure, shortened: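 Cells are dosed, cultured for 24 h, then VCAM-1 is quantified by ELISA; signal increases and decreases are both fitted relative to DMSO.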
# [6] = read-out: Plasminogen activator inhibitor-1 (PAI1), SERPINE1 (gene 5054); assay: BSK_hDFCGF_PAI1: BioMAP Diversity Plus: hDFCGF Assay for Plasminogen activator inhibitor-1 (PAI1) Biomarker Activity (AID 2283066); conditions: primary human foreskin fibroblasts; actives raise or lower the signal
# Procedure, shortened: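 Human foreskin fibroblasts in the hDFCGF system were dosed with compound for 24 h; PAI-1 was quantified by ELISA. Bidirectional curve fitting used DMSO as negative control and baseline.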
# [7] = read-out: Intercellular Adhesion Molecule 1 (ICAM1), ICAM1 (gene 3383); assay: BSK_KF3CT_ICAM1: BioMAP Diversity Plus: KF3CT Assay for Intercellular Adhesion Molecule 1 (ICAM1) Biomarker Activity (AID 2283067); conditions: primary human keratinocytes with fibroblasts; actives raise or lower the signal
# Procedure, shortened: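 Dose the keratinocyte/fibroblast co-culture, wait 24 h, measure ICAM-1 by ELISA, then fit increases or decreases against DMSO. Cytotoxicity is checked in parallel cultures by SRB total-protein staining.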
# [8] = read-out: Interferon-gamma inducible Protein 10 (IP10), CXCL10 (gene 3627); assay: BSK_KF3CT_IP10: BioMAP Diversity Plus: KF3CT Assay for Interferon-gamma inducible Protein 10 (IP10) Biomarker Activity (AID 2283068); conditions: primary human keratinocytes with fibroblasts; actives raise or lower the signal
# Procedure, shortened: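 In a primary skin co-culture of keratinocytes and fibroblasts, IP-10 is quantified by ELISA at 24 h after dosing. SRB staining of parallel wells monitors overt toxicity. Curves are fitted both directions against DMSO.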
# [9] = BSK_KF3CT_SRB: Viability Assessment in the BioMAP Diversity Plus: KF3CT Assay (AID 2283069); conditions: primary human keratinocytes with fibroblasts;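 further: total protein by sulforhodamine B staining as a cytotoxicity measure; read 24 h after compound addition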
# Procedure, shortened: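 Human primary keratinocyte plus foreskin fibroblast co-culture exposed to chemicals for 24 h. Total protein measured by 0.1% sulforhodamine B staining after 10% TCA fixation, read at 560 nm; bidirectional fitting versus DMSO baseline.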
# [10] = read-out: Interleukin-1 alpha (IL1a), IL1A (gene 3552); assay: BSK_KF3CT_IL1a: BioMAP Diversity Plus: KF3CT Assay for Interleukin-1 alpha (IL1a) Biomarker Activity (AID 2283070); conditions: primary human keratinocytes with fibroblasts; actives raise or lower the signal
# Procedure, shortened: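 Human keratinocyte plus foreskin fibroblast primary co-culture, sampled 24 h after chemical dosing. IL-1a measured by ELISA; responses fitted bidirectionally against DMSO baseline (negative control), so gain or loss of signal both count.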
Compound,outcome [1],outcome [2],outcome [3],AC50 [4],outcome [5],outcome [6],outcome [7],outcome [8],outcome [9],outcome [10],AC50 [1],AC50 [5],outcome [4],AC50 [6],AC50 [2],AC50 [3]
C[C@]12C=CC(=O)C=C1CC[C@H]1[C@@H]3C[C@@H](O)[C@](O)(C(=O)CO)[C@@]3(C)C[C@H](O)[C@@]12F,inactive,inactive,inactive,0.148 µM (active),inactive,inactive,inactive,inactive,inactive,inactive,,,,,,
CCCCN1C(=O)[C@@H]([C@H](O)C2CCCCC2)NC(=O)C12CCN(Cc1ccc(Oc3ccc(C(=O)O)cc3)cc1)CC2,,inactive,inactive,7.18 µM (active),,inactive,inactive,inactive,inactive,inactive,20 µM (active),31 µM (active),,,,
O=C(O)c1ccc2c(c1)nc(C(=O)NC1CCN(C3CC3)CC1)n2Cc1cc(-c2ccc(Cl)s2)on1,inactive,inactive,inactive,,inactive,inactive,inactive,inactive,inactive,inactive,,,inactive,,,
CCn1nc(C)c2c1C(=O)NCC(c1ccc(O)cc1)=N2,inactive,inactive,inactive,,inactive,,inactive,inactive,inactive,inactive,,,inactive,1.14 µM (active),,
CC(C)C(=O)Nc1ccc([N+](=O)[O-])c(C(F)(F)F)c1,inactive,inactive,inactive,,inactive,inactive,inactive,inactive,inactive,inactive,,,inactive,,,
C[Si](C)(C)C(F)(F)C(F)(F)C(F)(F)F,inactive,inactive,inactive,,inactive,,inactive,inactive,inactive,inactive,30 µM (active),,inactive,,,
Cc1nc(-c2ccccn2)ncc1C(=O)Nn1cc(C)c2cc(F)ccc21,inactive,inactive,inactive,,inactive,inactive,inactive,inactive,inactive,inactive,,,inactive,,,
O=C(O)c1cccc(C(=O)O)c1,inactive,inactive,inactive,,inactive,inactive,inactive,inactive,inactive,inactive,,,inactive,,,
CCOc1ccc2[nH]cc(C(=O)NCc3ccccc3)c(=O)c2n1,inactive,inactive,inactive,,inactive,inactive,inactive,inactive,inactive,inactive,,,inactive,,,
NC(=O)N1c2ccccc2C=Cc2ccccc21,inactive,inactive,inactive,,inactive,inactive,inactive,inactive,inactive,inactive,,,inactive,,,
Cc1nccn1-c1ccc(Sc2cccc(C3(C(N)=O)CCOCC3)c2)cc1,inactive,,,2.9 µM (active),,inactive,inactive,inactive,inactive,inactive,,3.25 µM (active),,,2.1 µM (active),6.44 µM (active)
FC(F)C(F)(F)COCC1CO1 (stereo not given),inactive,inactive,inactive,,inactive,inactive,inactive,inactive,inactive,inactive,,,inactive,,,
FC(F)(F)C(F)(F)C(F)(F)C(F)(F)C(F)(F)C(F)(F)I,inactive,inactive,inactive,,inactive,,inactive,inactive,inactive,inactive,,48.3 µM (active),inactive,,,
CCCCCCCCCC,inactive,inactive,inactive,,inactive,inactive,inactive,inactive,inactive,inactive,,,inactive,,,
O=C(O)[C@H](O)[C@@H](O)C(=O)O,inactive,inactive,inactive,,inactive,inactive,inactive,inactive,inactive,inactive,,,inactive,,,
CCCc1ccccc1,inactive,inactive,inactive,,inactive,inactive,inactive,inactive,inactive,inactive,,,inactive,,,
C=CN1CCCC1=O,inactive,inactive,inactive,,inactive,inactive,inactive,inactive,inactive,inactive,,,inactive,,,
CCCCCCCC/C=C\CCCCCCCC(=O)OC[C@@H](O)[C@H]1OC[C@H](O)[C@H]1O,inactive,inactive,inactive,,inactive,inactive,inactive,inactive,inactive,inactive,,,inactive,,,
O=S(=O)(O)CCC(F)(F)C(F)(F)C(F)(F)C(F)(F)C(F)(F)C(F)(F)F,inactive,inactive,inactive,,inactive,,inactive,inactive,inactive,inactive,8.85 µM (active),,inactive,,,
O=C1CN(N=Cc2ccc([N+](=O)[O-])o2)C(=O)N1,inactive,inactive,inactive,,inactive,inactive,inactive,inactive,inactive,inactive,,,inactive,,,
CC(C)c1nnc2ccc(-c3ocnc3-c3cc(F)ccc3F)cn12,inactive,inactive,inactive,0.385 µM (active),,inactive,inactive,inactive,inactive,inactive,,0.148 µM (active),,,,
CC(C)CC(C)O (stereo not given),inactive,inactive,inactive,,inactive,inactive,inactive,inactive,inactive,inactive,,,inactive,,,
S=P(N1CC1)(N1CC1)N1CC1,inactive,inactive,inactive,,inactive,inactive,inactive,inactive,inactive,inactive,,,inactive,,,
O=C(Cl)C(F)(F)C(F)(F)C(F)(F)C(=O)Cl,inactive,inactive,inactive,,inactive,inactive,inactive,inactive,inactive,inactive,,,inactive,,,
CCOC(N)=O,inactive,inactive,inactive,,inactive,inactive,inactive,inactive,inactive,inactive,,,inactive,,,
OCC(CO)(CO)CO,inactive,inactive,inactive,,inactive,inactive,inactive,inactive,inactive,inactive,,,inactive,,,
NC(N)=O,inactive,inactive,inactive,,inactive,inactive,inactive,inactive,inactive,inactive,,,inactive,,,
